# Data: PubChem BioAssay
# Target: Fibroblast growth factor 10 (Homo sapiens) (UniProt O15520)
# Assay: FGF10 binders on small-molecule microarrays, primary screen, biochemical, small-molecule microarray, 635 nm fluorescence (AID 1102)
# Settings: FGF10 binding, fluorescence 635 nm, higher = more signal
# Fibroblast growth factor 10 (Homo sapiens), sequence (O15520 whole entry, looked up): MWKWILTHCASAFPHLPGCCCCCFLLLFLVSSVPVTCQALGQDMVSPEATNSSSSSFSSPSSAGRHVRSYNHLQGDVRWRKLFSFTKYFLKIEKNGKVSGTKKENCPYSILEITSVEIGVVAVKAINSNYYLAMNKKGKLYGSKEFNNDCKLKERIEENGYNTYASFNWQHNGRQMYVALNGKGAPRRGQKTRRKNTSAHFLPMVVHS
row,SMILES,composite z-score
1,C[C@@]1([C@@H](NC(=O)c2cccs2)c2ccc(-c3ccccc3)cc2)C[C@H]1C1CCCCC1,-0.728
2,COc1cccc(C[C@H]2C[C@@H](CO[Si](C(C)C)(C(C)C)C(C)C)N3C(=O)[C@]4(C(C)=O)O[C@]23[C@H]2C(=O)N(C)C(=O)[C@H]24)c1,0.759
3,[N-]=[N+]=Nc1ccccc1[C@@H]1OC(c2ccc(OCCCO)cc2)=N[C@]1(CCS(=O)(=O)c1ccccc1)C(=O)NCc1ccccc1,1.25
4,C=CC[C@@]1(C(=O)NCCN2CCOCC2)N=C(c2ccc(OCCCO)cc2)O[C@@H]1c1ccccc1,1.5
5,COC(=O)C(CC#Cc1ccc2c(c1)[C@]1(C(=O)N2)[C@H](c2ccc(OCCO)cc2)N2[C@H](c3ccccc3)[C@H](c3ccccc3)OC(=O)[C@H]2[C@@H]1C(=O)O)C(=O)OC,0.809
6,COC(=O)c1ccc(OC)c(/C=C\CC(CCc2ccccc2)OC(C)=O)c1 (stereo not drawn),-0.614
7,COCC1=C([C@H](O)CCc2ccccc2)[C@H](CO)[C@@H]2C(=O)N(C)C(=O)[C@@H]2C1,0.397
8,COc1cc(NN2C(C(O)c3ccc(I)cc3)C=CC3C(=O)N(C)C(=O)C32)cc(OC)c1OC (stereo not drawn),-0.0431
9,CC(C)N1C(=O)c2ccccc2[C@](C)(C(=O)O)[C@@H]1c1ccc(CO)cc1,-0.756
10,NC(=O)NCC#Cc1ccc2c(c1)[C@]1(C(=O)N2)[C@H](c2ccc(O)cc2)N2[C@H](c3ccccc3)[C@H](c3ccccc3)OC(=O)[C@H]2[C@@H]1C(N)=O,-0.0652
11,CCCCC(CC)C(O)C1C=CC2C(=O)NC(=O)C2N1Nc1ccccn1 (stereo not drawn),0.327
12,COC(=O)[C@@]1(Cc2ccccc2)[C@H]2c3cc(C(=O)N4CCCC4)n(Cc4ccc(OC(F)(F)F)cc4)c3C[C@H]2CN1C(=O)c1ccccc1,0.872
13,C=C(COC)C(=O)CC[C@H](OC(=O)c1ccccc1-c1ccccc1C(=O)O)c1ccc(OCCO)cc1,1.35

# Test system: glycogen synthase kinase-3 (GSK3A per assay name; protocol says GSK3B)
# Assay: GSK3 binders on small-molecule microarrays, primary screen, biochemical, small-molecule microarray, 635 nm fluorescence, GSK3A (AID 1103); note: the record names both GSK3A and GSK3B
# Settings: small-molecule microarray binding, fluorescence 635 nm; higher = more signal
row,SMILES,composite z-score
1,C=C[C@@H](O)[C@H]1CC(c2ccccc2)=NO1,-0.408
2,COC(=O)[C@]1(Cc2ccccc2CN=[N+]=[N-])N=C(c2ccc(OCCCO)cc2)O[C@@H]1c1ccccc1CN=[N+]=[N-],0.419
3,O=C1C2C=CC(C(O)c3cccc4ccccc34)N(Nc3ccccc3)C2C(=O)N1c1ccccc1 (stereo not drawn),1.28
4,O=C(O)[C@@]1(Cc2ccccc2)COC(c2ccc(OCCCO)cc2)=N1,-0.835
5,O=C1c2ccccc2[C@](Cc2ccccc2I)(C(=O)NC2CC2)[C@H](c2ccc(CO)cc2)N1Cc1ccccc1Cl,1.28
6,O=C(NCc1ccccc1)[C@]1(Cc2ccccc2)N=C(c2ccc(OCCCO)cc2)O[C@@H]1c1ccccc1,0.789
7,COCCCNC(=O)[C@@H]1c2ccccc2C(=O)N(Cc2cc(F)cc(C(F)(F)F)c2)[C@H]1c1ccc(CO)cc1,-1.72
8,COC(=O)[C@@]1(Cc2ccc(OC)cc2)[C@H]2c3cc(C(=O)N4CCCC4)n(CCF)c3C[C@H]2CN1C(=O)c1ccccc1,0.383
9,Cc1ccc(C(C)CC(O)C2C=CC3C(=O)N(Cc4ccccc4)C(=O)C3N2n2cnnc2)o1 (stereo not drawn),0.866
10,CN1C(=O)C2C=CC(C(O)c3cccc4ccccc34)N(NC(=O)OC(C)(C)C)C2C1=O (stereo not drawn),1.03
11,O=C1N(Cc2ccccc2)c2ccccc2[C@H]2OC(c3ccc(OCCCO)cc3)=N[C@@]12CCS(=O)(=O)c1ccccc1,1.31
12,COC(=O)[C@@]1(Cc2ccccc2)[C@H]2c3cc(C(=O)N4CCCC4)n(Cc4ccccc4)c3C[C@H]2CN1C(=O)c1ccccc1,0.882
13,CCOC(=O)C[C@H]1[C@H](OC(=O)c2ccccc2-c2ccccc2)[C@@H](NC(=O)c2ccccc2)c2cc(OCCCO)ccc2N1C(=O)Cc1ccc(OC)cc1,-0.519
14,COc1ccccc1CN1C(=O)c2ccccc2[C@@H](C(=O)NCC(C)C)[C@@H]1c1ccc(CO)cc1,-0.0674
15,COC(=O)C(CC#Cc1ccc2c(c1)[C@]1(C(=O)N2)[C@H](c2ccc(O)cc2)N2[C@H](c3ccccc3)[C@H](c3ccccc3)OC(=O)[C@H]2[C@@H]1C(N)=O)C(=O)OC,-1.29
16,CCCC[C@@H](O)C1=C(COc2ccccc2)Cn2c(=O)n(-c3ccccc3)c(=O)n2[C@H]1CO,0.106
17,NC(=O)[C@H]1[C@@H]2C(=O)O[C@@H](c3ccccc3)[C@@H](c3ccccc3)N2[C@@H](c2ccc(O)cc2)[C@]12C(=O)Nc1ccc(C#CC3(O)CCCCCC3)cc12,1.31
18,CCCN1C(=O)[C@@]2(Cc3ccccc3)N=C(c3ccc(OCCCO)cc3)O[C@H]2c2ccccc21,1.14

row,SMILES,composite z-score
1,COC(=O)[C@@]1(Cc2ccc(OC)cc2)[C@H]2c3cc(C(=O)N4CCCC4)n(CCc4ccc(O)c(OC)c4)c3C[C@H]2CN1C(=O)c1ccccc1,-0.175
2,COCCOC(=O)N1C(=O)[C@@]2(c3cc(C#Cc4ccc(OC)cc4)ccc31)[C@H](C(=O)N1CCc3cc(OC)c(OC)cc3C1)[C@H]1C(=O)O[C@H](c3ccccc3)[C@H](c3ccccc3)N1[C@@H]2c1ccc(OCCO)cc1,1.03
3,C[N+](C)(C)CCCCCCNC(=O)[C@@H]1C[C@@H]2C(=O)NCC(=O)N2[C@@H]1c1ccc(O)cc1,0.657
4,COCCCNC(=O)[C@]1(CCS(=O)(=O)c2ccccc2)N=C(c2ccc(OCCCO)cc2)O[C@@H]1c1ccccc1,1.01
5,C[C@@]1([C@@H](NC(=O)c2cccs2)c2ccc(-c3ccccc3)cc2)C[C@H]1C1CCCCC1,-1.74
6,COc1cccc(C[C@H]2C[C@@H](CO[Si](C(C)C)(C(C)C)C(C)C)N3C(=O)[C@]4(C(C)=O)O[C@]23[C@H]2C(=O)N(C)C(=O)[C@H]24)c1,1.02
7,[N-]=[N+]=Nc1ccccc1[C@@H]1OC(c2ccc(OCCCO)cc2)=N[C@]1(CCS(=O)(=O)c1ccccc1)C(=O)NCc1ccccc1,0.309
8,C=CC[C@@]1(C(=O)NCCN2CCOCC2)N=C(c2ccc(OCCCO)cc2)O[C@@H]1c1ccccc1,1.29
9,COC(=O)C(CC#Cc1ccc2c(c1)[C@]1(C(=O)N2)[C@H](c2ccc(OCCO)cc2)N2[C@H](c3ccccc3)[C@H](c3ccccc3)OC(=O)[C@H]2[C@@H]1C(=O)O)C(=O)OC,1.03
10,COC(=O)c1ccc(OC)c(/C=C\CC(CCc2ccccc2)OC(C)=O)c1 (stereo not drawn),-0.0629
11,COCC1=C([C@H](O)CCc2ccccc2)[C@H](CO)[C@@H]2C(=O)N(C)C(=O)[C@@H]2C1,0.189
12,COc1cc(NN2C(C(O)c3ccc(I)cc3)C=CC3C(=O)N(C)C(=O)C32)cc(OC)c1OC (stereo not drawn),-0.217
13,CC(C)N1C(=O)c2ccccc2[C@](C)(C(=O)O)[C@@H]1c1ccc(CO)cc1,-1.23
14,NC(=O)NCC#Cc1ccc2c(c1)[C@]1(C(=O)N2)[C@H](c2ccc(O)cc2)N2[C@H](c3ccccc3)[C@H](c3ccccc3)OC(=O)[C@H]2[C@@H]1C(N)=O,-1.08
15,CCCCC(CC)C(O)C1C=CC2C(=O)NC(=O)C2N1Nc1ccccn1 (stereo not drawn),0.493
16,COC(=O)[C@@]1(Cc2ccccc2)[C@H]2c3cc(C(=O)N4CCCC4)n(Cc4ccc(OC(F)(F)F)cc4)c3C[C@H]2CN1C(=O)c1ccccc1,0.728
17,C=C(COC)C(=O)CC[C@H](OC(=O)c1ccccc1-c1ccccc1C(=O)O)c1ccc(OCCO)cc1,0.667
